Assay results: publication PMC5540273 (PLoS ONE, 2017)

Experiments:
Details in all cases: concentration: 1 μM, replicates: in singlicate; n = 1
[1] = tested on: STK16
[2] = tested on: STK33
[3] = tested on: STK35
[4] = tested on: STK36
[5] = tested on: STK39
[6] = tested on: SYK
[7] = tested on: SgK110
[8] = tested on: T1, TAK1
T1 construct: gene MAP3K7

[9] = tested on: TAOK1
[10] = tested on: TAOK2
[11] = tested on: TAOK3
[12] = tested on: TBK1
[13] = tested on: TEC
[14] = tested on: TESK1
[15] = tested on: TGFBR2
[16] = tested on: TIE1
[17] = tested on: T2, TIE2
T2 construct: gene TEK

[18] = tested on: TLK1
[19] = tested on: TLK2
[20] = tested on: TGFBR1
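Also: KINOMEscan kinase panel screen.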

| SMILES | %Inh [1] | %Inh [2] | %Inh [3] | %Inh [4] | %Inh [5] | %Inh [6] | %Inh [7] | %Inh [8] | %Inh [9] | %Inh [10] | %Inh [11] | %Inh [12] | %Inh [13] | %Inh [14] | %Inh [15] | %Inh [16] | %Inh [17] | %Inh [18] | %Inh [19] | %Inh [20] |
| --- | --- | --- | --- | --- | --- | --- | --- | --- | --- | --- | --- | --- | --- | --- | --- | --- | --- | --- | --- | --- |
| Cc1cccc(-c2cc(Nc3ccncc3)c3ccccc3n2)n1 [GSK223675] | 19% | 0% | 0% | 0% | 0% | 2% | 0% | 0% | 0% | 0% | 0% | 28% | 0% | 63% | 0% | 0% | 0% | 21% | 0% | – |
| CC(C)(C)c1ccc(C(=O)Nc2cn3cc(Cl)ccc3n2)cc1 | 0% | 0% | 0% | 0% | 0% | 17% | 0% | 0% | 0% | 10% | 0% | 0% | 0% | 0% | 0% | 0% | 13% | 23% | 0% | 0% |
| Cc1nnc(-c2ccc3occ(-c4ccc(S(C)=O)cc4)c3c2)[nH]1 (centres unmarked) | 11% | 0% | 22% | 3% | 0% | 0% | 0% | 7% | 0% | 0% | 0% | 0% | 13% | 2% | 0% | 0% | 5% | 14% | 0% | 10% |
| COc1cc(Nc2nccc(N3CCC(NC(=O)Nc4cc(C)ccc4C)C3)n2)cc(OC)c1OC (centres unmarked) [GSK1379762] | 57% | 3% | 3% | 0% | 16% | 0% | 0% | 0% | 0% | 0% | 0% | 18% | 14% | 0% | 0% | 49% | 2% | 0% | 0% | 8% |
| Clc1cc(Cl)cc(Nc2ccnc(Nc3cc(Cl)cc(Cl)c3)n2)c1 [GSK175726] | 24% | 0% | 0% | 39% | 2% | 12% | 0% | 18% | 44% | 6% | 0% | 28% | 0% | 20% | 7% | 0% | 0% | 25% | 3% | 0% |
| O=C1NC(=O)C(N2CCc3ccccc32)=C1c1ccccc1Cl [SB-373598] | 58% | 9% | 1% | 22% | 7% | 48% | 0% | 7% | 15% | 100% | 15% | 19% | 0% | 27% | 10% | 13% | 6% | 8% | 4% | 9% |
| Cc1c(O)cccc1Nc1ccnc2ccc(C(F)(F)F)cc12.Cl [GW466413] | 0% | 0% | 0% | 0% | 3% | 0% | 0% | 0% | 0% | 0% | 0% | 0% | 0% | 10% | 8% | 12% | 0% | 14% | 0% | 2% |
| COc1ccc(Nc2nccc(NCCNC(=O)Nc3ccccc3F)n2)cc1 [GSK1379901] | 18% | 0% | 0% | 0% | 10% | 32% | 0% | 0% | 0% | 0% | 0% | 21% | 12% | 44% | 0% | 0% | 0% | 0% | 0% | 3% |
| Fc1cccc(COc2nnc(-c3ccc4c(c3)CCO4)o2)c1 | 7% | 2% | 4% | 7% | 0% | 0% | 0% | 7% | 0% | 0% | 0% | 0% | 33% | 0% | 0% | 7% | 0% | 25% | 0% | 10% |
| NC(=O)c1nnc2ccccc2c1N | 2% | 11% | 10% | 0% | 27% | 1% | 0% | 19% | 20% | 28% | 3% | 40% | 0% | 6% | 0% | 14% | 98.7% | 14% | 0% | 1% |
| COc1ccccc1CNC(=O)c1cc(C(=O)c2ccccc2C)c[nH]1 [GSK364507] | 11% | 0% | 0% | 0% | 14% | 16% | 0% | 0% | 0% | 0% | 0% | 19% | 0% | 36% | 0% | 0% | 0% | 0% | 0% | 9% |
| Cc1cccc(-c2nc(Nc3cccc(C(N)=O)c3)c3ccccc3n2)n1 [GW876019] | 0% | 29% | 0% | 0% | 0% | 14% | 41% | 0% | 0% | 30% | 0% | 40% | 2% | 0% | 15% | 0% | 41% | 0% | 4% | – |
| Cc1cc(N2Cc3ccccc3C2)nc(Nc2ccc(S(=O)(=O)N3CCOCC3)cc2)n1.Cl [GSK1669917] | 0% | 0% | 0% | 4% | 0% | 35% | 0% | 0% | 0% | 0% | 0% | 30% | 0% | 12% | 0% | 0% | 0% | 2% | 0% | 0% |
| Cc1cccc(-c2nc(Nc3ccncc3)c3ccccc3n2)n1 [GW855857] | 7% | 2% | 0% | 5% | 0% | 14% | 0% | 0% | 0% | 17% | 0% | 41% | 10% | 14% | 95.7% | 20% | 27% | 0% | 0% | – |
| CS(=O)(=O)c1ccc(-c2c(-c3ncn[nH]3)sc(N3CCOCC3)c2C#N)cc1 | 7% | 0% | 0% | 1% | 0% | 23% | 15% | 33% | 0% | 0% | 0% | 14% | 9% | 0% | 10% | 11% | 9% | 5% | 0% | 12% |
| Cc1ccc(C(=O)Nc2ccc(Nc3ccnc4cc(-c5ccccn5)ccc34)cc2O)cc1.Cl [GW440146] | 22% | 0% | 0% | 0% | 0% | 21% | 0% | 0% | 0% | 0% | 0% | 0% | 13% | 13% | 26% | 19% | 0% | 0% | 0% | 3% |
| COc1cc2nccc(Nc3ccc(NC(=O)c4ccc(C)cc4)c(O)c3)c2cc1OC.Cl [GW440132] | 0% | 7% | 0% | 0% | 0% | 38% | 0% | 0% | 0% | 0% | 0% | 0% | 3% | 25% | 0% | 6% | 0% | 0% | 0% | 0% |
| COC(=O)c1c(-c2ccccc2)c2cc(OC)ccc2c(=O)n1Cc1ccccc1 | 3% | 0% | 3% | 11% | 0% | 0% | 0% | 19% | 0% | 0% | 0% | 0% | 14% | 20% | 0% | 3% | 0% | 23% | 0% | 17% |
| Cl.Oc1ccc(-c2nc(-c3ccccc3)[nH]c2-c2ccncc2)cc1 [SB-428218] | 16% | 0% | 0% | 0% | 0% | 24% | 0% | 0% | 0% | 0% | 0% | 18% | 0% | 36% | 7% | 0% | 0% | 0% | 0% | 60% |
